Experimental data taken from PubChem BioAssay (NCI).
About 79,000 compounds went through this panel and 15% of them were active in at least one assay; those are over-represented in the sample as a whole. Values without a mark were called inactive. Activity calls are given as the source filed them. No stated cut-off is given here; in the data, active means growth inhibition above about 70%; inactive means the rest.

Key:
[1] = NCI Yeast Anticancer Drug Screen. Data for the rad52 strain (AID 147);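 further: 0% = growth of vehicle-treated control cultures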; details: S. cerevisiae rad52 mutant growth inhibition, stronger effect = higher value
Method in brief: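 Genetically altered yeast (DNA damage repair defect) treated with compound; inhibition calculated relative to vehicle.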

[2] = NCI Yeast Anticancer Drug Screen. Data for the wt1 strain (AID 149);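 further: 0% = growth of vehicle-treated wt1 cultures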; details: S. cerevisiae wt1 strain (SPY 50644) growth inhibition, stronger effect = higher value
Method in brief: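 Measured: growth of wt1 yeast under compound versus vehicle treatment, reported as inhibition.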

[3] = NCI Yeast Anticancer Drug Screen. Data for the mgt1 strain (AID 153); details: S. cerevisiae mgt1 mutant growth inhibition, stronger effect = higher value
Method in brief: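 Read-out: yeast growth inhibition vs vehicle control. Strain mgt1, drawn from a panel altered in DNA damage repair or cell cycle control.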

[4] = NCI Yeast Anticancer Drug Screen. Data for the rad50 strain (AID 155);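 further: 0% = growth of vehicle-only cultures of the same strain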; details: S. cerevisiae rad50 strain growth inhibition, stronger effect = higher value
Method in brief: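 Growth of the mutant yeast was measured after compound exposure and referenced to vehicle-treated cultures.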

[5] = NCI Yeast Anticancer Drug Screen. Data for the mec2-1 strain (AID 157); details: S. cerevisiae mec2-1 strain, stronger effect = higher value
Method in brief: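 Cells of the genetically defined mec2-1 yeast strain are incubated with test compound. Inhibition of growth is calculated against vehicle-treated controls.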

[6] = NCI Yeast Anticancer Drug Screen. Data for the rad14 strain (AID 159);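 further: 0% = growth of vehicle-treated control cultures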; details: S. cerevisiae rad14 strain growth inhibition, stronger effect = higher value
Method in brief: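 Here, inhibition of yeast growth was measured after compound exposure, using a strain with a genetic defect in DNA damage repair and vehicle-treated cultures as the reference.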

[7] = NCI Yeast Anticancer Drug Screen. Data for the sgs1 mgt1 strain (AID 161);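 further: 0% = growth of cultures given vehicle only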; details: S. cerevisiae sgs1 mgt1 strain, stronger effect = higher value
Method in brief: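 Mutant yeast exposed to compound; growth scored against vehicle-only wells.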

[8] = NCI Yeast Anticancer Drug Screen. Data for the CLN2oe strain (AID 163);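 further: 0% = growth of vehicle-only control cultures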; details: S. cerevisiae CLN2oe strain, stronger effect = higher value
Method in brief: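 Strain altered in cell-cycle control, incubated with compound; growth compared to solvent-treated controls.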

[9] = NCI Yeast Anticancer Drug Screen. Data for the cln2 rad14 strain (AID 165);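 further: 0% = growth equal to vehicle treated cultures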; details: S. cerevisiae cln2 rad14 strain, stronger effect = higher value
Method in brief: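 The screen exposed genetically defined yeast (cln2 rad14) to test compounds and scored growth inhibition relative to vehicle-treated controls.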

[10] = NCI Yeast Anticancer Drug Screen. Data for the bub3 strain (AID 167); details: S. cerevisiae bub3 mutant strain, stronger effect = higher value
Method in brief: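 Whole-cell yeast assay. The mutant strain was incubated with compounds, and growth inhibition was determined by comparison with vehicle-treated cells.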

[11] = NCI Yeast Anticancer Drug Screen. Data for the wt2 strain (AID 169);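 further: 0% = growth of vehicle-treated yeast cultures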; details: S. cerevisiae wt2 strain growth inhibition, stronger effect = higher value
Method in brief: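 Steps: yeast strain treated with compound; growth recorded; inhibition calculated relative to cultures given vehicle alone.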

[12] = NCI Yeast Anticancer Drug Screen. Data for the mlh1 strain (AID 171);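 further: 0% = growth of vehicle-treated control cultures of the same strain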; details: S. cerevisiae mlh1 strain growth inhibition, stronger effect = higher value
Method in brief: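 Yeast screen: mutant strain plus compound, growth scored against vehicle control wells.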

[13] = NCI Yeast Anticancer Drug Screen. Data for the sgs1 strain (AID 173);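 further: 0% = growth of vehicle-only control cultures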; details: S. cerevisiae sgs1 mutant, stronger effect = higher value
Method in brief: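 Inhibition of yeast growth served as the measure. The mutant strain was treated with each compound, and growth was normalised to cultures receiving vehicle alone.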

[14] = NCI Yeast Anticancer Drug Screen. Data for the mlh1 rad18 strain (AID 175); details: S. cerevisiae mlh1 rad18 strain growth inhibition, stronger effect = higher value
Method in brief: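 Compound-treated yeast growth, normalised to vehicle controls. Strain bears defined DNA repair mutations.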

[15] = NCI Yeast Anticancer Drug Screen. Data for the rad18 strain (AID 177); details: S. cerevisiae rad18 mutant growth inhibition, stronger effect = higher value
Method in brief: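 Inhibition values reflect reduced yeast growth compared with vehicle-treated controls, using a strain engineered with a DNA damage repair defect.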

[16] = at 5.0 µM (retest, dose inferred, filed as 0.5)
[17] = at 50.0 µM (retest, dose inferred, filed as 5.0)

SMILES: CC1(C)CC(=O)C(C=NC(=S)C(N)=S)=C(O)C1
- growth inhibition ([1]; at 1.2 µM): -47%
- growth inhibition ([1]; at 3.7 µM): -57%
- growth inhibition ([1]; at 11.0 µM): -63%
- growth inhibition ([1]; at 33.0 µM): -49%
- growth inhibition ([1]; at 100.0 µM): 69%
- growth inhibition ([2]; at 1.2 µM): -30%
- growth inhibition ([2]; at 3.7 µM): -39%
- growth inhibition ([2]; at 11.0 µM): -37%
- growth inhibition ([2]; at 33.0 µM): -16%
- growth inhibition ([2]; at 100.0 µM): 21%
- growth inhibition ([3]; at 1.2 µM): -13%
- growth inhibition ([3]; at 3.7 µM): 0%
- growth inhibition ([3]; at 11.0 µM): 3%
- growth inhibition ([3]; at 33.0 µM): 21%
- growth inhibition ([3]; at 100.0 µM): 84% (active)
- growth inhibition ([4]; at 1.2 µM): -15%
- growth inhibition ([4]; at 3.7 µM): -14%
- growth inhibition [4, 16]: -26%
- growth inhibition ([4]; at 11.0 µM): -13%
- growth inhibition ([4]; at 33.0 µM): 6%
- growth inhibition [4, 17]: 14%
- growth inhibition ([4]; at 50.0 µM): 15.5%
- growth inhibition ([4]; at 100.0 µM): 69%
- growth inhibition ([5]; at 1.2 µM): -40%
- growth inhibition ([5]; at 3.7 µM): -34%
- growth inhibition [5, 16]: -6%
- growth inhibition ([5]; at 11.0 µM): -41%
- growth inhibition ([5]; at 33.0 µM): -19%
- growth inhibition [5, 17]: 22%
- growth inhibition ([5]; at 50.0 µM): 74.1% (active)
- growth inhibition ([5]; at 100.0 µM): 91% (active)
- growth inhibition ([6]; at 1.2 µM): -18%
- growth inhibition ([6]; at 3.7 µM): -7%
- growth inhibition ([6]; at 11.0 µM): -16%
- growth inhibition ([6]; at 33.0 µM): -18%
- growth inhibition ([6]; at 100.0 µM): 19%
- growth inhibition [7, 16]: -2%
- growth inhibition [7, 17]: 8%
- growth inhibition ([7]; at 50.0 µM): 35.5%
- growth inhibition ([8]; at 1.2 µM): -35%
- growth inhibition ([8]; at 3.7 µM): -25%
- growth inhibition ([8]; at 11.0 µM): -30%
- growth inhibition ([8]; at 33.0 µM): -10%
- growth inhibition ([8]; at 100.0 µM): 96% (active)
- growth inhibition [9, 16]: 23%
- growth inhibition [9, 17]: 32%
- growth inhibition ([9]; at 50.0 µM): 10.3%
- growth inhibition ([10]; at 1.2 µM): -30%
- growth inhibition ([10]; at 3.7 µM): -20%
- growth inhibition [10, 16]: 18%
- growth inhibition ([10]; at 11.0 µM): -24%
- growth inhibition ([10]; at 33.0 µM): -31%
- growth inhibition [10, 17]: 38%
- growth inhibition ([10]; at 50.0 µM): 6.15%
- growth inhibition ([10]; at 100.0 µM): 91% (active)
- growth inhibition ([11]; at 1.2 µM): -47%
- growth inhibition ([11]; at 3.7 µM): -52%
- growth inhibition ([11]; at 11.0 µM): -59%
- growth inhibition ([11]; at 33.0 µM): -41%
- growth inhibition ([11]; at 100.0 µM): 20%
- growth inhibition ([12]; at 1.2 µM): -31%
- growth inhibition ([12]; at 3.7 µM): -26%
- growth inhibition ([12]; at 11.0 µM): -9%
- growth inhibition ([12]; at 33.0 µM): 6%
- growth inhibition ([12]; at 100.0 µM): 91% (active)
- growth inhibition ([13]; at 1.2 µM): -28%
- growth inhibition ([13]; at 3.7 µM): -31%
- growth inhibition ([13]; at 11.0 µM): -29%
- growth inhibition ([13]; at 33.0 µM): -15%
- growth inhibition ([13]; at 100.0 µM): 65%
- growth inhibition [14, 16]: -7%
- growth inhibition [14, 17]: 75% (active)
- growth inhibition ([14]; at 50.0 µM): 45.2%
- growth inhibition ([15]; at 1.2 µM): -8%
- growth inhibition ([15]; at 3.7 µM): -4%
- growth inhibition ([15]; at 11.0 µM): -15%
- growth inhibition ([15]; at 33.0 µM): -1%
- growth inhibition ([15]; at 100.0 µM): 70% (active)
